The structures appear in SMILES notation. Records with an inconclusive call do not appear. Values without a mark were called inactive. Calls follow the shape of the dose curve; as a rule, active = well fitted cell-killing curve with a large enough effect; inconclusive = small, poorly fitted or top-dose-only effect, or effect the other way; inactive = flat fitted curve, though single readings scatter. *1 amine or outer side, *2 acyl side, *3 side chain or, on linkers, in order; H or OH if unused. Where a SMILES comes first, the peptide text is derived from it. [ ]: non-standard residue; d: D form. X4 = CC(C)=CCc1cc(C(O)C(N[*:1])C(=O)[*:2])ccc1O

We go through 10 compounds from PubChem BioAssay (NCATS).
% is scaled to controls: 0 for no effect and ±100 for the full control effect.

The test system of this assay is Hek293T. The assay is described as follows: Primary qHTS to identify gynecologic anti-cancer compounds using libraries of approved drugs and bioactive compounds (AID 1345084). Also: nearly all actives have a fitted effect of over 55% in size. Particulars: Gynecologic cancer cell panel viability, ATPlite luminescence, 48 h, control line for the selectivity index; series mostly up to 57.5 µM; activity change, negative = cytotoxicity: at the top concentration. The method, boiled down: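 In this quantitative HTS, cell killing is estimated from loss of ATP-dependent luciferase light. Cells see five compound concentrations over a 48 h exposure.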
A general note: In qHTS, concentration-response curves come from the screen itself.
With `CN(C)CC1CCOC1(c1ccccc1)c1ccccc1` (stereo not given), the “activity change, negative = cytotoxicity” value was 5.89% [at 25.3 µM].

Take `O=C(OC1C=C(CO)C2C(OC3OC(CO)C(O)C(O)C3O)OC=CC12)c1ccc(O)cc1` (stereo not given): the “activity change, negative = cytotoxicity” value was -4.51% [at 25.3 µM]. On to `CC1(C)CC[C@]2(C(=O)OC3OC(CO)C(O)C(O)C3O)CC[C@]3(C)C(=CCC4[C@@]5(C)CC[C@H](OC6OC(C(=O)O)C(O)C(OC7OC(CO)C(O)C(O)C7O)C6O)C(C)(C)C5CC[C@]43C)C2C1` (stereo not given in full), for which the activity change, negative = cytotoxicity was 0.993% [at 11.6 µM].

Take `CC(C)=CCc1cc(C(O)C2NC(=O)CNC(=O)C(Cc3c[nH]c4ccccc34)NC(=O)C3CCCN3C(=O)CNC(=O)C(C(C)C)NC(=O)CNC2=O)ccc1O` (stereo not given) (cyclo(G[X4]GVGPW); configuration not given here): the activity change, negative = cytotoxicity was -0.92% [at 11.6 µM].

Consider `COc1ccc(CCO[C@@H]2CCCC[C@H]2N2CC[C@@H](O)C2)cc1OC`, for which the “activity change, negative = cytotoxicity” value is 12.9%. Turning to `COC(=O)C1=CO[C@@H](O[C@@H]2O[C@H](CO)[C@@H](O)[C@H](O)[C@H]2O)[C@@H]2C(COC(C)=O)=C[C@H](O)[C@H]12`, the “activity change, negative = cytotoxicity” value is 10.9% [at 25.3 µM].

As for `CC12CCC(OC3OC(CO)C(O)C(OC4OC(CO)C(O)C(O)C4O)C3O)CC1=CCC1C2CCC2(C)/C(=C3/COC(=O)C3)CCC12O` (stereo not given), the “activity change, negative = cytotoxicity” value is 6.32% [at 25.3 µM]. `C/C1=C\[C@H]2OC(=O)[C@@H](C)[C@@H]2CC/C(C(=O)O)=C/CC1`: the “activity change, negative = cytotoxicity” value is -4.53%. As to `CC12CCC(OC3OC(CO)C(O)C(OC4OC(CO)C(O)C(O)C4O)C3O)CC1CCC1C2CCC2(C)/C(=C3/COC(=O)C3)CCC12O` (stereo not given), the “activity change, negative = cytotoxicity” value is -14.2% [at 25.3 µM]. For the compound `CC1(C)CCC[C@@]2(C)C1[C@H](OC(=O)/C=C/C=C/C(=O)O)C=C1COC(=O)[C@@]12O` (stereo not given in full), the “activity change, negative = cytotoxicity” value is 5.59% [at 38.5 µM].
